Measurements reported in PubChem BioAssay (NCATS).
Values joined by “and” are separate entries in the source; they are usually repeats but may differ in a detail not shown here. Equal values may be shown once. Values without a mark were called inactive. Inconclusive results are not listed. Where a call stands in place of a potency, no number is given. Active and inactive are the calls of the source. Unless noted, calls follow the shape of the dose curve; as a rule, active = well fitted curve in the direction sought with a large enough effect; inconclusive = small, poorly fitted or top-dose-only effect, or another doubt; inactive = no such curve, though single readings can be large; an effect the other way counts as inactive or inconclusive.

Tests used:
[1] = Cell Viability - HUV-EC-C (AID 542);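 also: cells exposed to compound for 40 hours; nearly all actives have a fitted effect of over 35% in size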; also: potency is read from the fitted curve at half-maximal effect
Summary of the method: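 Decrease in cellular ATP, quantified by luciferase luminescence, reflects toxicity in normal human vascular endothelial HUV-EC-C cells given compound for 40 hr in complete culture medium. Values are AC50s from concentration-response curves.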

[2] = Cell Viability - H-4-II-E (AID 543);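 also: cells exposed to compound for 40 hours; nearly all actives have a fitted effect of over 35% in size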; also: potency is read from the fitted curve at half-maximal effect
Summary of the method: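 Here, cytotoxicity is measured in the rat hepatoma line H-4-II-E as loss of intracellular ATP after 40 hr compound treatment, detected by luciferase luminescence.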

[3] = Cell Viability - SH-SY5Y (AID 544); conditions: SH-SY5Y neuroblastoma cell viability; viability change, negative = cytotoxic: at 92.2 µM (top of the series);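 also: cells exposed to compound for 40 hours; nearly all actives have a fitted effect of over 55% in size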; also: potency is read from the fitted curve at half-maximal effect
Summary of the method: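 Cytotoxicity is scored as a concentration-dependent fall in intracellular ATP in human SH-SY5Y cells treated 40 hr in complete culture medium. Potency is expressed as AC50 from a Hill equation fit.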

[4] = Cellular Toxicity (caspase-3) Renal Proximal Tubule (AID 667); conditions: renal proximal tubule cells; at 91.7 µM (top of the series) unless noted;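 also: cells exposed to compound for 16 hours at 37 °C before detection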
Summary of the method: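 Luminescent caspase 3/7 signal from peptide-aminoluciferin cleavage measures apoptosis in freshly isolated rat kidney proximal tubule cells after 16 h compound exposure. Concentration-response data are normalized to DMSO and 10 uM staurosporine, and AC50 values come from Hill equation fits.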

[5] = Cell Viability - LYMP2-001 (AID 921); also: nearly all actives have a fitted effect of over 70% in size; also: potency is read from the fitted curve at half-maximal effect
Summary of the method: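 CellTiter-Glo luminescence (intracellular ATP) after 24 hr compound exposure at 37 C, 2500 lymphoblastoid cells/well in complete medium. AC50 fitted with standard Hill equation; tetraoctylammonium bromide positive control.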

[6] = Cell Viability - LYMP1-002 - Assay at 16 hr (AID 948); also: potency is read from the fitted curve at half-maximal effect
Summary of the method: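 LYMP1-002 human lymphoblastoid cells, 2500/well; 5 hr 37 C; cpd 16 hr 37 C; CellTiter-Glo 30 min RT; luminescence (ATP). Concentration-response, Hill-fit AC50. Pos ctrl tetraoctylammonium bromide.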

[7] = MultiTox-Fluor Cytotoxicity Assay - LYMP1-003 - Dead Cells (AID 961); also: nearly all actives have a fitted effect of over 70% in size; also: potency is read from the fitted curve at half-maximal effect
Summary of the method: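 Dead-cell protease release, detected as bis-AAF-R110 fluorescence at 485/520 nm, was measured in LYMP1-003 cells after 16 h compound treatment at 37 C. AC50 values came from Hill-modeled qHTS curves normalized to DMSO (0%) and 15 uM tetraoctylammonium bromide (100%).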

[8] = Cell Viability - LYMP1-003 - Assay at 40 hr (AID 964); also: nearly all actives have a fitted effect of over 60% in size; also: potency is read from the fitted curve at half-maximal effect
Summary of the method: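 This qHTS cytotoxicity screen treats human lymphoblastoid cells (LYMP1-003) with compounds for 40 hr and quantifies cellular ATP via luciferase luminescence.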

[9] = Cell Viability - LYMP2-005 (AID 967); also: potency is read from the fitted curve at half-maximal effect
Summary of the method: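 Steps: seed 2500 LYMP2-005 cells/well, incubate 5 h at 37 C, add compound, incubate 24 h at 37 C, add CellTiter-Glo, wait 30 min at RT, read luminescence. Concentration-response data fitted to Hill equation for AC50.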

[10] = Cell Viability - LYMP2-009 (AID 968); also: nearly all actives have a fitted effect of over 55% in size; also: potency is read from the fitted curve at half-maximal effect
[11] = Cell Viability - LYMP2-011 (AID 969);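 also: cells exposed to compound for 24 hours; nearly all actives have a fitted effect of over 60% in size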; also: potency is read from the fitted curve at half-maximal effect
Summary of the method: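 Acute toxicity is scored as a concentration-dependent drop in intracellular ATP of a human lymphoblastoid line after 24 hr treatment. Values are AC50s modeled with the Hill equation.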

[12] = Cell Viability - LYMP2-017 (AID 972);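 also: cells exposed to compound for 24 hours at 37 °C; nearly all actives have a fitted effect of over 55% in size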; also: potency is read from the fitted curve at half-maximal effect
Summary of the method: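 Steps: plate 2500 lymphoblastoid cells per well; incubate 5 hr at 37 C; add compound across a concentration series and incubate 24 hr at 37 C; add CellTiter-Glo and read luminescence after 30 min at room temperature; fit Hill curves for AC50.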

[13] = Cell Viability - LYMP2-019 (AID 973); also: nearly all actives have a fitted effect of over 55% in size; also: potency is read from the fitted curve at half-maximal effect
Summary of the method: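 Cells plated at 2500/well and allowed 5 hr at 37 C before compound addition. After 24 hr incubation, CellTiter-Glo reagent was added, plates sat 30 min at room temperature, and luminescence was recorded.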

[14] = Cell Viability - LYMP2-023 (AID 975); also: potency is read from the fitted curve at half-maximal effect
Summary of the method: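 Concentration-dependent drop in intracellular ATP measures acute cytotoxicity in a human lymphoblastoid line treated for 24 hours in complete culture medium. AC50 values are taken from Hill-equation fits of qHTS data.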

[15] = Cell Viability - LYMP2-008 (AID 980); also: nearly all actives have a fitted effect of over 60% in size; also: potency is read from the fitted curve at half-maximal effect
Summary of the method: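 Acute cytotoxicity is scored as concentration-dependent loss of cellular ATP in a human lymphoblastoid line after 24 hr treatment at 37 C. ATP is quantified by luciferase luminescence.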

[16] = Cell Viability - LYMP1-002 - Assay at 24 hr (AID 993); also: potency is read from the fitted curve at half-maximal effect
Summary of the method: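 qHTS, LYMP1-002 lymphoblastoid, 24 h cpd, 37 C, CellTiter-Glo ATP luminescence; AC50 via Hill eq.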

[17] = Cell Viability - LYMP1-002 - Assay at 40 hr (AID 994); also: nearly all actives have a fitted effect of over 60% in size; also: potency is read from the fitted curve at half-maximal effect
Summary of the method: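 Viability in the human lymphoblastoid line was measured as intracellular ATP via CellTiter-Glo after 40 hr compound exposure. Tetraoctylammonium bromide served as positive control.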

[18] = qHTS assay for small molecule agonists of the antioxidant response element (ARE) signaling pathway measured by Nrf2-dependant transcriptional activity - cell viability counter screen (AID 720653; active = well fitted curve in the direction sought with a large enough effect in the repeat runs; an effect the other way counts as inactive or inconclusive; also: potency is read from the fitted curve at half-maximal effect); conditions: ARE-bla HepG2 viability, CellTiter-Glo ATP luminescence, 16 h; max response: hits give low values
Summary of the method: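 ARE-bla HepG2 cells (2,000/well) rested 5 hrs at 37C/5% CO2, then exposed to compounds in DMSO for 16 hrs. Viability was read in the same wells as intracellular ATP by luminescence, 30 min at room temperature after reagent addition.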

[19] = qHTS assay for cell viability of HEK293 cells (AID 743288); conditions: ATP luminescence (CellTiter-Glo), 18 h; max response: hits give low values; also: nearly all actives have a fitted effect of over 50% in size; also: potency is read from the fitted curve at half-maximal effect
Summary of the method: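 Environmental chemicals tested in qHTS format against parental HEK293 cells; 18 h treatment, 37 C; read-out ATP luminescence (CellTiter-Glo), 30 min RT development.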

[20] = Cellular Toxicity (caspase-3) SHSY5Y (AID 657)
Summary of the method: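 Luminescent caspase-3/7 readout (aminoluciferin release) in SH-SY5Y cells after 16 h compound exposure in complete medium. Activity scaled between DMSO basal and 10 uM staurosporine as 100%; concentration-response fitted to Hill equation for AC50.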

N#CSCSC#N
Potency [1]: 25.1 µM (active)
Potency [2]: 10 µM (active)
Potency [3]: 1 µM (active)
caspase-3 activation [4]: -11.6%
Potency [5]: 5.01 µM (active)
Potency [6]: 31.6 µM (active)
Potency [7]: 25.1 µM (active)
Potency [8]: 39.8 µM (active)
Potency [9]: 5.01 µM (active)
Potency [10]: 5.01 µM (active)
Potency [11]: 6.31 µM (active)
Potency [12]: 5.01 µM (active)
Potency [13]: 5.01 µM (active)
Potency [14]: 6.31 µM (active)
Potency [15]: 7.94 µM (active)
Potency [16]: 12.6 µM (active)
Potency [17]: 31.6 µM (active)
Potency [18]: 44.7 µM (active) and 39.8 µM (active)
Potency [19]: 28.2 µM (active)

FC(F)(F)c1ccc(Cl)cc1
Potency [1]: inactive
Potency [2]: inactive
Potency [3]: inactive
Potency [20]: inactive
caspase-3 activation [4]: 5.86% [at 91.7 µM, primary cells freshly taken from rat, solvent-only wells 0%, staurosporine 100%]
Potency [5]: inactive
Potency [6]: inactive
Potency [7]: inactive
Potency [8]: inactive
Potency [9]: inactive
Potency [10]: inactive
Potency [11]: inactive
Potency [12]: inactive
Potency [13]: inactive
Potency [14]: inactive
Potency [15]: inactive
Potency [16]: inactive
Potency [17]: inactive
max response [18]: 7.1% and -8.38%
max response [19]: -1.88% and 4.63%

c1ccc2cc3c(cc2c1)-c1cccc2cccc-3c12
Potency [1]: inactive
Potency [2]: inactive
Potency [3]: inactive
Potency [20]: inactive
caspase-3 activation [4]: -4.56%
Potency [5]: inactive
Potency [6]: inactive
Potency [7]: inactive
Potency [8]: inactive
Potency [9]: inactive
Potency [10]: inactive
Potency [11]: inactive
Potency [12]: inactive
Potency [13]: inactive
Potency [14]: inactive
Potency [15]: inactive
Potency [16]: inactive
Potency [17]: inactive
max response [18]: -11.7% and -17%
max response [19]: 4.38% and -18.8%

C#CCO
Potency [1]: inactive
Potency [2]: inactive
Potency [3]: inactive
Potency [20]: inactive
caspase-3 activation [4]: -11.4% [at 91.7 µM, primary cells freshly taken from rat, solvent-only wells 0%, staurosporine 100%]
Potency [5]: inactive
Potency [6]: inactive
Potency [7]: inactive
Potency [8]: inactive
Potency [9]: inactive
Potency [10]: inactive
Potency [11]: inactive
Potency [12]: inactive
Potency [13]: inactive
Potency [14]: inactive
Potency [15]: inactive
Potency [16]: inactive
Potency [17]: inactive
max response [18]: -2.39%
max response [19]: -6.13%

ClC1=C(Cl)C2(Cl)C3C(Cl)C(Cl)CC3C1(Cl)C2(Cl)Cl (centres undefined)
viability change, negative = cytotoxic [3]: -97.5% (active)
Potency [5]: inactive
Potency [7]: 50.1 µM (active)
Potency [9]: inactive
Potency [10]: inactive
Potency [11]: inactive
Potency [13]: inactive
Potency [16]: inactive
max response [18]: -13.1%

O=[N+]([O-])C(Br)Br
Potency [1]: inactive
Potency [2]: 31.6 µM (active)
viability change, negative = cytotoxic [3]: -98.3% (active)
Potency [20]: inactive
Potency [5]: 7.94 µM (active)
Potency [6]: inactive
Potency [7]: inactive
Potency [8]: inactive
Potency [9]: 25.1 µM (active)
Potency [10]: 12.6 µM (active)
Potency [11]: 12.6 µM (active)
Potency [12]: 7.94 µM (active)
Potency [13]: 10 µM (active)
Potency [14]: 12.6 µM (active)
Potency [16]: inactive
Potency [17]: inactive
max response [19]: -25.4%

[Cd+2].[Cl-].[Cl-]
Potency [1]: inactive
Potency [2]: 1.26 µM (active)
Potency [20]: inactive
Potency [8]: 15.8 µM (active)
